High-throughput results as filed in PubChem BioAssay.
Compounds with a hit are over-represented: about 18% of the library has one in this group of screens.
CtBP-E1A inh = blocks the CtBP interaction with E1A; AlphaScreen GST-E1A/His-CtBP binding, 1536-well; active compounds read low; activity change, % (test concentration not listed); 0.49% of 340,000 active; AID 651724; in the data active = activity change below about -65%; inconclusive = mostly about -30% to -63%
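Protein mix (5X: 125 nM each GST-E1A, His-CtBP) was incubated with pinned compound 2 h at 37 deg C in dark, in 50 mM Tris pH 8.0 buffer with 300 mM NaCl. Glutathione donor and nickel acceptor beads followed; AlphaScreen signal read after 1 h.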
TDP1 inh = inhibitors of human tyrosyl-DNA phosphodiesterase TDP1; Q9NUW8; recombinant TDP1, AlphaScreen DNA substrate cleavage; Potency, µM (doses to about 130 µM), usual class: inhibitors; 0.28% of 350,000 active; AID 485290; note: nearly all actives have a fitted effect of over 40% in size
Target sequence (Q9NUW8 whole entry, looked up): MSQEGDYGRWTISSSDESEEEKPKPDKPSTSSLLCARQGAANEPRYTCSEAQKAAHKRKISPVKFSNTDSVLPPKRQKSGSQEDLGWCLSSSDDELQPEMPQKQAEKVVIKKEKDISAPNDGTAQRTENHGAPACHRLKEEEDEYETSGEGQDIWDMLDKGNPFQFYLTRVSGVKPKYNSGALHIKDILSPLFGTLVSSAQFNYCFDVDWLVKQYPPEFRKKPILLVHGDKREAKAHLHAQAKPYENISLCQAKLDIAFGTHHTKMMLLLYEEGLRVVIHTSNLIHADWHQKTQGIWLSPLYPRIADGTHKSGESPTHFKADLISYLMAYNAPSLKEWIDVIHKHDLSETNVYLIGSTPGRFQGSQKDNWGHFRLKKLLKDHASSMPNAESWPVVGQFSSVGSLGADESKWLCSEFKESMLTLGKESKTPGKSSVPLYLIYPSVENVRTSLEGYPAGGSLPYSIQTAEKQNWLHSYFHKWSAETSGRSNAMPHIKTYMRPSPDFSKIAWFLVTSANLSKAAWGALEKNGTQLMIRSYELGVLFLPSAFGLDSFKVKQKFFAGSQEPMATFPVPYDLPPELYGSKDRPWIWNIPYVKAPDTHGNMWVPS
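Recombinant human Tdp1 (E. coli-expressed, 1 nM final) preincubated with compounds 15 min at room temperature, then 5'-biotin/3'-phosphotyrosine-FITC DNA substrate (15 nM final) added for 5 min. AlphaScreen beads (10 ug/ml final) added 10 min; cleavage lowers signal.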
IL1B secr inh = inflammasome signaling inhibition, IL-1 beta readout; 4.7% of 360,000 active; THP-1 LPS/ATP IL-1B secretion, AlphaLISA, 16 h; active compounds read low; activity change, % at 57.5 µM; in the data active = activity change below about -50%; inconclusive = mostly about -30% to -49%
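Secreted IL-1B measured by AlphaLISA bead assay after 16 h compound exposure of THP-1 cells; compounds (final up to 57.5 uM) added 1 h before LPS (250 ng/mL) and ATP (1.25 mM) stimulation; lower signal means less secretion.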
Six1-Eya2 inh = Six1/Eya2 interaction inhibition; 0.56% of 360,000 active; Q15475+O00167; activity change, % (test concentration not listed); AlphaScreen GST-Six1/His-Eya2 binding, biochemical; active compounds read low; in the data active = activity change below about -65%; inconclusive = mostly about -30% to -63%
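GST-Six1 + His-Eya2 (5X stock: 250/500 nM); Tris pH 8.0, 300 mM NaCl, 0.05% BSA, 0.02% Tween 20; GSH donor/Ni acceptor beads; 1 h 37 °C dark; AlphaScreen readout.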
DT40 TDP1 CPT = growth inhibition of DT40 Tdp1-/-;hTDP1 cells with camptothecin (screen for TDP1 inhibitors); chicken DT40 Tdp1-/-;hTDP1 cells + 20 nM CPT, ATP luminescence, 48 h; Potency, µM (titrated, usually from 46.2 µM), actives largely listed as inhibitors; 12% of 420,000 active; note: nearly all actives have a fitted effect of over 55% in size
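Chicken DT40 Tdp1-/- cells stably complemented with human TDP1 were seeded at 400 cells/well in medium containing 20 nM camptothecin, exposed to pin-transferred compounds, and grown at 37 °C for at least 48 hr. Viability was read as ATP luminescence.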
TDP1 cell noCPT = qHTS for Inhibitors of human tyrosyl-DNA phosphodiesterase 1 (TDP1): qHTS in cells in absence of CPT; DT40 Tdp1-/- hTDP1 cells, no CPT, ATP luminescence, 48 h; Potency, µM (highest dose often 46.2 µM), hits mostly inhibitors; 15% of 420,000 active; note: nearly all actives have a fitted effect of over 55% in size
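Chicken DT40 Tdp1-/- cells stably complemented with human TDP1 were seeded at 400 cells/well with DMSO in place of 20 nM camptothecin. After compound pinning, cells grew at least 48 hr at 37 °C; viability read by CellTiter-Glo luminescence.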
Of the large screens only hits and unclear results are named; the others gave an inactive call; ! = a repeat was not active. Unless noted, calls come from the whole dose curve; as a rule, active = well fitted curve in the direction sought with a large enough effect; inconclusive = small, poorly fitted or top-dose-only effect, or another doubt; inactive = no such curve, though single readings can be large; an effect the other way counts as inactive or inconclusive.

CCn1cc(C(=O)NCCc2ccc(C)cc2)c(=O)c2cc(S(=O)(=O)N3CCC(C)CC3)ccc21	DT40 TDP1 CPT inconclusive, TDP1 cell noCPT inconclusive (no result: CtBP-E1A inh, IL1B secr inh, Six1-Eya2 inh)
O=[N+]([O-])c1ccc(CN2CCSCC2)cc1	none
S=c1nc[nH]c2nc[nH]c12	TDP1 inh 32µM, DT40 TDP1 CPT inconclusive, TDP1 cell noCPT 19µM!
CCC1Nc2ncnc(N3CCCCC3)c2N(Cc2ccc(Br)cc2)C1=O (stereo not drawn)	DT40 TDP1 CPT inconclusive (no result: TDP1 inh)
NNC(=O)C1CCN(S(=O)(=O)c2ccc(Cl)cc2)CC1	none (no result: TDP1 inh)
Cc1ccc(C(=O)c2sc3c(c2N)c(=O)[nH]c(=O)n3CCc2ccccc2)cc1	DT40 TDP1 CPT 16.4µM, TDP1 cell noCPT 16.4µM
Cc1onc(-c2ccccc2)c1NC(=O)Nc1c(-c2ccccc2)noc1C	none
CN(C)c1ccnc2sc3c(=O)n(-c4ccccc4)cnc3c12	DT40 TDP1 CPT inconclusive
Cn1cc(C(=O)N2CCN(c3cccc(Cl)c3)CC2)c(=O)c2cc(S(=O)(=O)N3CCOCC3)ccc21	none
COc1cc(NC(=O)[C@@H]2CCCN(S(=O)(=O)c3cccc4cccnc34)C2)cc(OC)c1OC	DT40 TDP1 CPT 10µM, TDP1 cell noCPT 13µM
Cc1cccc(CNC(=O)C(C)n2nc(C)c3c(C)n(-c4ccccc4)nc3c2=O)c1 (stereo not drawn)	none
O=C(OCc1ccccc1)N1CCC2CC1c1c(Cl)cccc12 (stereo not drawn)	DT40 TDP1 CPT inconclusive, TDP1 cell noCPT 18µM (no result: TDP1 inh)
COc1ccc(C(=O)N2c3ccccc3C=CC2C#N)cc1 (stereo not drawn)	TDP1 cell noCPT inconclusive
O=C(/C=C/c1ccccc1)NC(=S)Nc1ccc(CN2CCOCC2)cc1	IL1B secr inh -109, DT40 TDP1 CPT inconclusive, TDP1 cell noCPT 18µM
O=C(Nc1ccc(F)cc1)c1nc[nH]c1C(=O)Nc1ccc([N+](=O)[O-])cc1	DT40 TDP1 CPT inconclusive, TDP1 cell noCPT 15µM
CC(C)c1ccc(NC(=O)N2CCN(S(=O)(=O)c3ccccc3)CC2)cc1	none
COc1ccc(/C=N\Nc2ccc([N+](=O)[O-])cc2)c(C(=O)O)c1OC	none
CCc1ccc2[nH]c(=O)c(CN(Cc3ccc(OC)cc3)Cc3nnnn3CCOC)cc2c1	IL1B secr inh inconclusive, DT40 TDP1 CPT 18µM, TDP1 cell noCPT inconclusive
CC1Cc2cc(S(=O)(=O)N3CCCCC3)ccc2N1C(=O)C1CCC1 (stereo not drawn)	DT40 TDP1 CPT 21µM, TDP1 cell noCPT inconclusive (no result: CtBP-E1A inh)
Cc1ccc(CNc2nc(NCC3CC3)nc3ccsc23)c(C)c1	DT40 TDP1 CPT 9.2µM, TDP1 cell noCPT 10.3µM (no result: TDP1 inh)
COc1cccc(C(=O)Nc2nc(C)cs2)c1	none
CCCn1c(SCC(=O)N2c3ccccc3CC2C)nnc1-c1ccco1 (stereo not drawn)	DT40 TDP1 CPT 21µM, TDP1 cell noCPT inconclusive
CN(C)CCNc1ncnc2c1ncn2[C@H]1CN(Cc2ccncc2)C[C@@H](CO)O1	none (no result: TDP1 inh)
Cc1ccccc1C(=O)N1CC(=O)Nc2ccc(F)cc2C1c1ccc(F)cc1 (stereo not drawn)	TDP1 cell noCPT inconclusive (no result: TDP1 inh)
O=[N+]([O-])c1cccc(CN2CCCCCC2)c1	none (no result: TDP1 inh)
CN(C)c1cccc(CNC(=O)c2csc([C@H]3C[C@H](O)[C@@H](CO)O3)n2)c1	none (no result: TDP1 inh)
